# Assay outcomes deposited in PubChem by National Center for Advancing Translational Sciences (NCATS).
# Sfp PPTase inh = Sfp phosphopantetheinyl transferase inhibition. Biochemical Sfp PPTase activity, qHTS. Potency, µM, hits mostly inhibitors. Q9F4F7. AID 1490. hit rate 3.5% among 310,000;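 also: the enzyme is Sfp with the accession as filed and its product quenches rhodamine fluorescence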
#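 Sfp 15 nM + cpd, 15 min RT; start w/ rhodamine-CoA 5 uM, BHQ-2-YbbR 12.5 uM (final); 50 mM Hepes pH 7.6, 10 mM MgCl2, 0.01% NP-40, 0.01% BSA; read 525/598 nm at 0 and 30 min.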
# 12-LOX inh = inhibitors of human 12S-lipoxygenase ALOX12. hit rate 1.1% among 580,000. Potency, µM (top dose mostly 108 µM), hits mostly inhibitors. AID 1671190. purified 12hLO, xylenol orange hydroperoxide absorbance
# Target sequence (P18054 whole entry, looked up): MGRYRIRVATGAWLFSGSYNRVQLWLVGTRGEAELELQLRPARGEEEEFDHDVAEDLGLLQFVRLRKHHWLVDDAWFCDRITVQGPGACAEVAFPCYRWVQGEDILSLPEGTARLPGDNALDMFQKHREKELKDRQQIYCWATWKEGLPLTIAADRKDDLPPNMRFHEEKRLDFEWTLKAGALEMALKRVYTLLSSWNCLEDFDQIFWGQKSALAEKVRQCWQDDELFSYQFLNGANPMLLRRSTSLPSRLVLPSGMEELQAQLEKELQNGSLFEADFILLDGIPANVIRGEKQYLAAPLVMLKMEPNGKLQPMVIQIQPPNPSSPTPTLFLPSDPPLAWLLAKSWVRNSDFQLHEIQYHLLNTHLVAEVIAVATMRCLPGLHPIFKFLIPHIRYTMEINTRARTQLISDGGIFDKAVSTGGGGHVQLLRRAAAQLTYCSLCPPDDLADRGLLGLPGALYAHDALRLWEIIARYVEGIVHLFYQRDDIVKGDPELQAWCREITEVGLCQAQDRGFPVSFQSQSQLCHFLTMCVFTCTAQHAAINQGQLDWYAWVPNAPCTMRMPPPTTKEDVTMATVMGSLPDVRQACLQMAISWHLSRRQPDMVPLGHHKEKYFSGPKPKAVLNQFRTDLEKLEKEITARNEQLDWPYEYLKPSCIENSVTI
#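 Hydroperoxide product was detected by ferrous iron/xylenol orange as the 573 to 405 nm absorbance ratio. Arachidonic acid at 40 uM (final) was turned over for 30 min at room temperature by 150 nM human 12hLO, pH 7.0 Hepes buffer, after 15 min compound preincubation.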
# VDR inh = inhibitors of human vitamin D receptor | VDR-SRC2-3 peptide fluorescence polarization, 2 h | hit rate 0.93% among 400,000 | AID 504847 | Potency, µM, usual class: inhibitors
#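 Measured by FP: displacement of SRC2-3 coactivator peptide from VDR by library compounds, following a two-hour ambient incubation.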
# PLK1 PBD inh = blocks phosphopeptide binding to human PLK1 polo-box domain; P53350; Plk1 PBD binding of FITC phosphopeptide, fluorescence polarization; Potency, µM, most hits filed as inhibitors; hit rate 2.8% among 360,000; AID 720504; also: series mostly up to about 57 µM; nearly all actives have a fitted effect of over 65% in size
# Numbers stand for hits; 0 = inactive; ? = inconclusive; - = no result shown; [ ] = dose if it differs, or a comment. An excerpt weighted towards active compounds, which were near 4.2% of everything screened. Calls follow the shape of the dose curve; as a rule, active = well fitted curve in the direction sought with a large enough effect; inconclusive = small, poorly fitted or top-dose-only effect, or another doubt; inactive = no such curve, though single readings can be large; an effect the other way counts as inactive or inconclusive.
SMILES,Sfp PPTase inh,12-LOX inh,VDR inh,PLK1 PBD inh
CCn1c(-c2cc(-c3cc(OC)ccc3OC)nc3ccccc23)n[nH]c1=S,0,20µM,0,0
O=c1c2cc(F)ccc2sn1-c1ccccc1Cl,-,0.45µM,-,2.7µM
CCOc1ccc(C2NC(=O)C(C#N)=C(S)N2c2ccc(OC)cc2)cc1OC (stereo not given),28µM,?,?,?
Cc1ccc(N/N=C/c2c(O)cc(C)oc2=O)cc1,56µM,?,0,0
CC(C)c1cc(C(C)C)c(CC(=O)NS(=O)(=O)Oc2c(C(C)C)cccc2C(C)C)c(C(C)C)c1,-,24.3µM,-,-
COc1ccc2cc(C(=O)NCC(=O)Nc3cccc(C)c3C)c(C)nc2c1,-,0,-,-
CCOC(=O)CC1Sc2ccccc2NC1=S (stereo not given),39.8µM,0,0,0
O=C(C1CCCC1)N1CCC2(CC1)NC(=O)N(c1ccccc1)N2,-,2.8µM,-,-
N#C/C(=C/c1cccc(O)c1)C(=O)c1c[nH]c2cc(F)ccc12,-,16µM,-,-
C=CC(O)Cc1c(C)n[nH]c1C (stereo not given),0,0,0,0
Cc1ccc(S(=O)(=O)NCC(=O)OCC(=O)NCc2ccc(F)cc2)cc1,0,0,0,0
CCC(=O)N1CCN(CCNc2cc(=O)oc3ccccc23)CC1,-,0,-,-
CC1CCc2sc(C(=O)N/N=C3/CCCCc4ccccc43)cc2C1 (stereo not given),-,1.3µM,-,-
Cc1ccc(NC(=O)CN2C(=O)S/C(=C\c3ccc(OCC(=O)O)c(Br)c3)C2=O)cc1,0,0,0,?
COc1ccccc1C(=O)N1CCC(N2CCN(c3ccccc3)CC2)CC1,0,?,0,0
COC(=O)n1c(SC)nc2ccccc21,0,0,0,27µM
O=C1COc2ccc(OCc3ccccc3)nc2CN1CCOc1ccccc1,-,11.2µM,-,-
ClCCCc1cn(C[C@H]2CC[C@@H]([C@@H]3CC[C@H](Cn4cc(CCCCl)nn4)O3)O2)nn1,0,0,0,0
CCOC(=O)C1CCCN(CC(=O)N2CCCc3c2c(=O)oc2ccc(OCc4ccccc4)cc32)C1 (stereo not given),-,22.4µM,0,-
O=C(NCc1cccnc1)C1CC(c2ccccc2Cl)=NO1 (stereo not given),0,0,0,26.7µM
Cc1nc2sc(C(c3ccco3)N3CCN(c4ccccc4)CC3)c(O)n2n1 (stereo not given),?,0,0,0
COC[C@@H]1CN(Cc2c(F)cccc2Cl)C[C@H]1C(=O)NC1CC1,-,0,-,-
C/C(CCc1oc2ccc(Br)cc2c1-c1ccc(C)o1)=N/O,?,?,0,0
CCN(Cc1ccccc1)C(=O)CN1C(=O)COc2ccc(S(=O)(=O)N3CCCCCC3)cc21,0,0,0,0
CCCn1nc([N+](=O)[O-])c(C(C#N)c2nc3ccccc3s2)c(Cl)c1=O (stereo not given),0,?,?,23.8µM
SMILES,Sfp PPTase inh,12-LOX inh,VDR inh,PLK1 PBD inh
CCN(CC)S(=O)(=O)c1cccc(C(=O)NC(C(=O)Nc2nnc(C3CC3)s2)C(C)C)c1 (stereo not given),0,0,0,27µM
NS(=O)(=O)c1cccc(NS(=O)(=O)c2ccc(/C=C/C(=O)OCC(=O)c3ccc(Br)cc3)cc2)c1,0,0,0,0
Brc1ccc(C2=Nn3c(Cn4nnc5ccccc54)nnc3SC2)cc1,28µM,?,?,12µM
CCc1cc2c(SCC(=O)c3ccc(C)cc3)ncnc2s1,0,0,0,30µM
CCOc1ccc(CCNC(=O)c2ccc3c(=O)[nH]c4c(C(=O)NC(C)C)sc(=S)n4c3c2)cc1,0,0,0,?
O=C(OCC(=O)N1CCCC1=O)c1cccc([N+](=O)[O-])c1,0,0,0,0
COc1ccc(/C=C2/CCc3ccccc3C2=O)cc1CN1CCOCC1,0,0,0,0
Cn1cnnc1SCc1ccccc1Br,0,0,0,0
Fc1ccc(-c2nc3nc4ccccc4nc3n2Cc2ccco2)cc1,18µM,0,0,0
CCc1ccccc1NC(=O)CSC1=C(C#N)C(c2ccc(O)c(OC)c2)C2=C(CCCC2=O)N1 (stereo not given),?,0,0,11µM
CNc1ncc(C(=O)C(C)(C)C)s1,0,0,0,0
COc1ccc(NC(=O)CN2CCN(C(=O)c3ccco3)CC2)c(OC)c1,0,0,0,0
CCOC(=O)CNC(=O)C1CCC(CNS(=O)(=O)c2cccc3nsnc23)CC1 (stereo not given),0,0,0,0
O=C(C1CC1)N1CCc2cc(Br)cc(S(=O)(=O)NCc3ccccn3)c21,0,?,0,0
Cc1cc(C)cc(NC(=O)N2CCN3CCCCC3C2)c1 (stereo not given),-,0,0,-
CCN(Cc1ccccc1)c1ccc(/C=N/NC(=S)NC(C)C)cc1,0,44.7µM,0,0
CC(=O)Nc1ccc(SCC(=O)Nc2oc(C)c3c(C)n[nH]c(=O)c23)cc1,-,0,0,19µM
COC(=O)c1sc(=S)n(-c2ccccc2OC)c1N,0,0,0,0
Cc1c(CCC(=O)NCc2cccc(Cl)c2)c(=O)oc2c(C)c(O)ccc12,-,?,0,-
N#CCCn1cc(-c2csc(NC3CCCC3)n2)c2ccccc21,-,6.3µM,-,-
CCC(=O)N1CCc2cc(Br)cc(S(=O)(=O)NCCc3ccc(OC)c(OC)c3)c21,-,0,0,-
CCOC(=O)c1ccc2nc(C(F)(F)F)[nH]c(=O)c2c1,0,0,0,27µM
CC1=C(C#N)C(/C=N/OCc2ccc(F)cc2Cl)CC(=O)N1 (stereo not given),0,?,?,29.9µM
CNc1cc(-c2ccccc2C)ncn1,79.4µM,?,50.1µM,-
Cn1c(NC(=S)Nc2ccccc2)nc2ccccc21,0,?,?,23.8µM
SMILES,Sfp PPTase inh,12-LOX inh,VDR inh,PLK1 PBD inh
CCN(CC)C(=O)C12C(=O)Oc3ccccc3C1C2(C)C(=O)c1ccc(F)cc1 (stereo not given),0,0,0,0
O=C(C1CC1)N1CCC2(CC1)NC(=O)N(c1cccc(Cl)c1)N2,-,1.4µM,-,-
Cc1cc(C(=O)O)ccc1NCc1ccncc1,0,0,0,0
Cc1c(NC(=O)c2cc3cc(Br)ccc3[nH]2)c(=O)n(-c2ccccc2)n1C,-,50.1µM,-,-
COc1ccc(NC(=O)C(C/C=C(/C)Cl)C(C)=O)cc1 (stereo not given),0,0,0,3.8µM
Cc1ccccc1S(=O)(=O)NC(=O)C1(C)CCN1C(=O)Cc1ccc(C(C)(C)C)cc1 (stereo not given),-,0,-,0
CCCCN(C(=O)c1cccnc1OCC)c1c(N)n(CCC)c(=O)[nH]c1=O,-,0,-,-
CC1=NN(Cc2ccccc2)C(=O)C1C(c1ccccc1)C(C#N)C#N (stereo not given),0,0,?,24µM
CCOC(=O)c1sc(=S)n(-c2ccccc2OC)c1N,0,?,0,21.2µM
Cn1cc(S(=O)(=O)c2ccccc2)c(=O)c2cc(Cl)ccc21,0,0,?,27µM
COc1ccccc1-n1cnnc1SCC(=O)Nc1ncc(Cl)cc1Cl,0,0,0,30µM
O=C(NNC(=S)NC(=O)c1ccc(F)cc1)c1ccc(Cl)cc1,-,18µM,-,-
Cc1noc(C)c1C(=O)N1CCC2(CCCN(Cc3ccccc3)C2)CC1,0,0,0,-
CCN(CC)c1ccc(C=Nc2ccc(Br)cc2)cc1,-,0,-,-
O=C(N/N=C/c1cnc(N2CCCCC2)s1)c1ccc(Cl)cc1,0,0,0,30µM
